T cruzi growth-1 – blocks T. cruzi growth in NIH3T3 culture; T. cruzi beta-gal in NIH3T3, GalScreen luminescence, 90 h; inhibition, % at 8.34 µM; 77,000 compounds, 5.9% hits;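 active means mean inhibition above about 93%, with at least 55% of replicates each passing it, limit read from the data, passing the limit was not always enough; inconclusive means only one of those two conditions holds; inactive means neither condition holds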
C diff HTS – blocks growth of Clostridium difficile; growth activity, negative = inhibition, % at 16 µg/mL (by protocol); Clostridium difficile clinical isolate growth, OD600, 24 h; stronger effect = lower value; 86,000 compounds, 0.25% hits;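 active means mean growth activity at or below -80% and every replicate also at or below -80%; inconclusive means mean at or below -80% but some replicate above -80%; inactive means mean growth activity above -80%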;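 further: 0% = DMSO wells and -100% = levofloxacin 16 µg/mL wells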
Pf Dd2 inh – blocks growth of Plasmodium falciparum Dd2 parasites; activity change, % at 10 µM; 94,000 compounds, 2.3% hits; P. falciparum Dd2 growth, SYBR Green, 72 h; stronger effect = lower value; in the data active means activity change below about -80%; inconclusive means no clear call, values can overlap the other calls
T cruzi growth-2 – inhibitors of T. cruzi proliferation; T. cruzi beta-gal in NIH3T3, GalScreen luminescence, 90 h; 5,600 compounds, 72% hits; shares compounds with T cruzi growth-1; inhibition, % at 8.35 µM;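 active means mean replicate inhibition above about 95% and at least 55% of replicates individually reaching it, limit read from the data; inconclusive means only one of the two criteria is met; inactive means neither criterion is met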
T cruzi growth-3 – blocks T. cruzi growth in NIH3T3 host cells; shares compounds with T cruzi growth-1; T. cruzi beta-gal in NIH3T3, GalScreen luminescence, 90 h; inhibition, % at 2.09 µM; 5,600 compounds, 21% hits;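 active means mean inhibition above about 95%, with at least 55% of replicates also reaching it, limit read from the data; inconclusive means meets just one of the two conditions; inactive means meets neither condition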;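 further: plate controls were neutral control median for no effect and positive control median for full effect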
NIH3T3 tox – cytotoxicity in mouse NIH/3T3 fibroblasts; shares compounds with T cruzi growth-1; NIH/3T3 viability, CellTiter-Glo ATP luminescence, 90 h; cytotoxicity (signal decrease), % at 8.35 µM; 5,600 compounds, 14% hits; AID 651742;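 active means mean signal decrease across replicates above about 35% based on untreated-well scatter, with enough replicates individually passing, limit read from the data; inconclusive means no rule stated though some were filed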;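 further: 0% = median of neutral control wells and 100% = median of positive control wells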
NIH3T3 tox 2 – cytotoxicity in mouse NIH/3T3 fibroblasts; NIH/3T3 viability, CellTiter-Glo ATP luminescence, 90 h; AID 651744; 5,600 compounds, 56% hits; inhibition, % at 24.9 µM; shares compounds with T cruzi growth-1;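 active means mean loss of cell viability signal at or above a set limit, and enough replicates individually reaching it; inconclusive means meets only the mean limit or only the replicate share; inactive means meets neither condition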;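 further: 0% = median of neutral control wells and 100% = median of positive control wells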
The depositor's hits bear a star; u = inconclusive; x = not tested or not shown; ! = not confirmed by another sample. Hits are enriched below; roughly 6.8% of the tested compounds scored in any of these assays.

SMILES	T cruzi growth-1	C diff HTS	Pf Dd2 inh	T cruzi growth-2	T cruzi growth-3	NIH3T3 tox	NIH3T3 tox 2
C[C@@H]1CCCCO[C@@H](CN(C)Cc2ccc(Cl)c(Cl)c2)[C@@H](C)CN([C@H](C)CO)C(=O)c2cc(NC(=O)Nc3ccccc3)ccc2O1	94	2	-8	x	x	x	x
CCCC#Cc1cnc2c(c1)C(=O)N([C@H](C)CO)C[C@@H](C)[C@@H](CN(C)S(=O)(=O)c1cccc(OC)c1)O2	104*	2	-16	99*	62	37*	65*
C[C@@H]1CN([C@@H](C)CO)C(=O)c2cc(NC(=O)Nc3ccc4c(c3)OCO4)ccc2O[C@H]1CN(C)Cc1ccc(-c2ccccc2)cc1	96*	12	-27	102*	91	32	82*
CN(C)CC(=O)Nc1ccc2c(c1)[C@H]1C[C@@H](CC(=O)NCc3ccc4c(c3)OCO4)O[C@H](CO)[C@H]1O2	26	0	20	x	x	x	x
C[C@H](O)C#Cc1ccc([C@H]2[C@H]3CN(S(=O)(=O)c4ccccc4)CCCCN3[C@H]2CO)cc1	u	1	-9	97*	20	3	6
O=C(Nc1ccccc1)N[C@H]1CC[C@@H](CCNS(=O)(=O)c2cccc(F)c2)O[C@H]1CO	20	-10	-2	x	x	x	x
C[C@@H]1CCCCO[C@H](CN(C)C(=O)Nc2ccc3c(c2)OCO3)[C@@H](C)CN([C@H](C)CO)C(=O)c2cc(NC(=O)Cc3ccccc3)ccc2O1	38	-3	-32	x	x	x	x
C[C@@H]1CN([C@@H](C)CO)C(=O)CCCn2nncc2CO[C@@H]1CN(C)Cc1ccc(C(=O)O)cc1	x	-15	14	x	x	x	x
C[C@H](CO)N1C[C@H](C)[C@H](CN(C)Cc2ccc(C(=O)Nc3ccccc3N)cc2)Oc2c(NC(=O)c3ccncc3)cccc2C1=O	u	-3	6	105*	83	5	u
COc1ccc2c3c(n(C)c2c1)[C@H](CO)N(C(=O)c1ccc(F)cc1)CC31CN(C(=O)Nc2ccc(F)cc2)C1	x	10	-76	x	x	x	x
Cc1noc(C)c1NC(=O)Nc1ccc2c(c1)C(=O)N([C@@H](C)CO)C[C@@H](C)[C@@H](CN(C)Cc1ccc(C(=O)O)cc1)O2	33	x	10	x	x	x	x
COCC(=O)N1[C@H](CO)[C@@H](c2ccccc2)C12CN(C(=O)c1cccnc1)C2	x	-10	37	x	x	x	x
COCC#Cc1ccc([C@H]2[C@@H](CO)N3CCCCN(S(=O)(=O)c4ccccc4F)C[C@@H]23)cc1	107*	4	-24	106*	73	7	20
Cc1ccc(-c2ccc3c(c2)O[C@@H](CN(C)Cc2ccccc2)[C@H](C)CN([C@@H](C)CO)S3(=O)=O)cc1	116*	17	-54	99*	104*	37*	104*
CCC(=O)N1CC2(CN(C(=O)Nc3ccccc3F)C2)c2c([nH]c3cc(OC)ccc23)[C@@H]1CO	x	-3	-47	x	x	x	x
COc1ccccc1C#Cc1ccc([C@@H]2[C@@H](CO)N3CCCCN(CCC(F)(F)F)C[C@H]23)cc1	105*	57	-82*	91	110*	98*	104*
C[C@H](CO)N1C[C@H](C)[C@H](CN(C)Cc2ccc3c(c2)OCO3)Oc2ccc(NC(=O)Nc3ccc4c(c3)OCO4)cc2CC1=O	27	-15	33	x	x	x	x
O=C(O)C[C@@H]1C[C@H]2c3cc(NC(=O)c4ccc5c(c4)OCO5)ccc3O[C@H]2[C@@H](CO)O1	-50	1	19	x	x	x	x
C[C@@H]1CN([C@H](C)CO)C(=O)Cc2cc(NS(=O)(=O)c3ccc(F)cc3)ccc2O[C@H]1CN(C)Cc1ccccc1	97*	-9	7	110*	14	0	23
COc1ccc(-c2ccc([C@@H]3[C@@H](CO)N4CCCCN(C(=O)c5ccc6c(c5)OCO6)C[C@H]34)cc2)cc1	98*	4	-23	79	33	21	98*
CO[C@H]1CN(C)C(=O)c2ccc(NS(=O)(=O)c3ccc(C)cc3)cc2OC[C@@H](C)N(C(=O)NC(C)C)C[C@@H]1C	-48	x	x	x	x	x	x
O=C(Cc1ccccn1)N1CC2(C1)[C@@H](c1ccccc1)[C@H](CO)N2C(=O)c1ccncc1	x	-1	-21	x	x	x	x
COc1ccc2c3c(n(C)c2c1)[C@H](CO)N(Cc1ccccc1F)CC31CN(C(C)=O)C1	x	6	-25	x	x	x	x
COc1ccccc1C#Cc1ccc2c(c1)[C@H]1[C@H](CCN1C(=O)c1cccc(F)c1)[C@H](CO)N2	u	-1	-74	101*	87	33	104*
COc1ccc2c3c(n(C)c2c1)[C@@H](CO)N(C(=O)CN1CCOCC1)CC31CCN(C)CC1	x	x	8	x	x	x	x
SMILES	T cruzi growth-1	C diff HTS	Pf Dd2 inh	T cruzi growth-2	T cruzi growth-3	NIH3T3 tox	NIH3T3 tox 2
COCC#Cc1ccc([C@H]2[C@H]3CN(S(=O)(=O)c4ccccc4F)CCCCN3[C@H]2CO)cc1	59	5	2	x	x	x	x
CC(C)NC(=O)N1CCCCN2[C@@H](CO)[C@@H](c3ccc(C#Cc4ccccc4F)cc3)[C@@H]2C1	91	12	-16	x	x	x	x
C[C@H](CO)N1C[C@H](C)[C@H](CN(C)C(=O)C2CCCCC2)Oc2cc(C3=CCCCC3)ccc2S1(=O)=O	116*	-9	-60	102*	86	21	107*
C[C@@H]1CN([C@@H](C)CO)C(=O)c2cc(NC(=O)Nc3cccc4ccccc34)ccc2O[C@@H](C)CCCCO[C@H]1CN(C)Cc1ccc(Cl)c(Cl)c1	122*	-18	-35	107*	106*	24	8
O=C(C[C@@H]1C=C[C@H](NC(=O)Nc2ccc(F)cc2)[C@H](CO)O1)NCc1cccc(F)c1	x	2	x	x	x	x	x
CN(C)C(=O)c1cccc(-c2ccc([C@H]3[C@@H](CO)N4CCCCN(CCC(F)(F)F)C[C@H]34)cc2)c1	103*	4	-17	99*	72	-22	29
Cc1noc(C)c1S(=O)(=O)Nc1ccc2c(c1)C(=O)N([C@H](C)CO)C[C@@H](C)[C@@H](CN(C)Cc1ccc(C(F)(F)F)cc1)OCCCC[C@@H](C)O2	93	x	-27	x	x	x	x
C[C@H](CO)N1C[C@H](C)[C@@H](CN(C)Cc2ccccc2)Oc2ccc(NC(=O)Cc3ccccc3)cc2CC1=O	95	-3	-38	x	x	x	x
C[C@H](O)C#Cc1ccc2c(c1)O[C@@H](CN(C)CC1CC1)[C@H](C)CN([C@@H](C)CO)S2(=O)=O	84	1	-38	x	x	x	x
